# PubChem BioAssay AID1508600 (Functional Genomics Laboratory (NCATS/FGL), 2020)
# In all, about 53,000 sequences went through this assay and about 3,700 (7%) were called active. The full list was thinned out, with actives kept by preference. A number with no mark means an inactive call.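 Rule for the calls: active = gene knockdowns whose robust z-score for IL-1 alpha signal is at least 2 or at most -2, so actives lie on both sides; inactive = the rest.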
# Experiment: Components of the Cytosolic LPS Sensing Pathway: Gene Identification via Genome-wide siRNA Screen;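 note: robust z of the log signal after scaling to non-targeting control siRNA wells of the plate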
# Details: RAW264.7 macrophages, IL-1a HTRF, actives lie on both sides, screened at 100 nM (by protocol), cells primed 5 h with Pam3CSK4 first
# Procedure, shortened: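 Supernatant IL-1a by HTRF from RAW264.7 cells primed with Pam3CSK4 (5 hours) and transfected with LipidA (24 hour) after 48h siRNA knockdown at 100 nM; cell viability checked with CellTiter-Glo.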
row,Sequence,z-score
1,CCCAACAAGAGUAUCUAUGTT against Foxh1,-0.125
2,GCCCAUUGAUCCGGAGUAATT against Dusp28,0.252
3,GCAACAAGUCUGGAGACAATT against Pebp1,-0.595
4,GGAGCAUGUCUUUAAGAAGTT against Stac,-1.15
5,GGAUGUACAAUAAUUGGGATT against Pramel39,1.45
6,GUUCUAUGGUAGACAUUAUTT against Gm5414,-2.35 (active)
7,GCCCAUGACCAGUUCAAGUTT against Actn4,0.63
8,GGAAGAAAUGUCAUCACAATT against Heph,0.193
9,GGUUGCUAGUGCUAAGGACTT against Pdlim2,0.245
10,GGCUGACAGACAAGAUUGUTT against Tfb1m,-1.3
11,GGGCAUAUGAGAUUUAUUATT against Trappc2,-0.423
12,CCUUACCACUUGAAGAUGGTT against Ephx1,-1.2
13,GCAGAGGUACGUGUUUGACTT against Gdf5,0.933
14,GCUAAGACAGAACUCUUCUTT against Nap1l5,3.14 (active)
15,GGAACUCAGUCAGGACCAATT against Hnf4aos,0.954
16,GGAGAUCUUAGAGAAAUUATT against Pak1,-0.956
17,GGGCUGAAUAAGGAACUGUTT against Nudt16l2,1.46
18,AGUUAGCCUUGAGGAGAAUTT against Olfr1512,0.503
19,GGCCCAUUUUGGUGUGCAUTT against Hyal3,-2 (active)
20,CCUAGUGUGUGCUUUUCGGTT against Akr7a5,-0.502
21,GGAAGGUAAAUGUCUGCUCTT against Selenok,0.289
22,GACCAGUGACAAGACCAUCTT against Unc45b,0.352
23,GCUGAAUAGCCUCUAUCUATT against Rasgrp4,0.261
24,GCUAGUUAAUGGUAACAUATT against Sult1d1,-1.68
25,GCCAUCUACUUUGUUAUAGTT against Kcnk4,0.725
26,CCGGAGUUGAAACCUAAAATT against Hmgn5,0.524
27,CCUUUAACUUUCUCCUACCTT against Nfkbid,3.45 (active)

row,Sequence,z-score
1,GGUGACUUCGGAGAAAAGGTT against Sncaip,0.257
2,GCAGCUCAAUUAGAGUCCATT against Gart,-0.11
3,GGUGCAUGACCUGACAAAGTT against Fermt3,2.5 (active)
4,GCGAUACCAGGGACUACAUTT against Zfp692,1.75
5,CGAGAAAAACGAUUUACUGTT against Orai2,-0.527
6,GGAGAUUGGCUUCCAGAAATT against Slc38a7,0.494
7,GCUAGAGUACAGCAAGCUGTT against Aifm3,1.21
8,GGAGAAAGACCAUUACUGUTT against Ly6e,1.63
9,GGACAUAGUCUGAGGCAAGTT against Ost4,-1.34
10,GGACAAAAUUGAACACAAGTT against Pogz,2.86 (active)
11,GGAGCAAUCUGUUAAACUATT against Vash2,0.318
12,GGAGUCUGAAGAUGACAUGTT against Rplp1,-0.775
13,GCUAAAAAUGGUUGUGUGATT against Six3os1,-1.62
14,GCCUUUGCAUGGCAGUCUATT against Zfp825,-0.716
15,GGGCUCUUGUGUUAAGGCATT against Krt27,-0.119
16,GGGUCAAUCAGAAGCUAGGTT against Creb3l4,-0.573
17,GCUUCAUGGAUGCAAUUGATT against Adhfe1,-0.659
18,GGCCCAAGAGAACAUCAAATT against Speer2,-2.16 (active)
19,GGCCCAUAUCUGCUCUCAUTT against Ssc5d,-2.04 (active)
20,CGAGGCUAACAAACUCAUATT against Guca2a,0.883
21,CCUAUAUCAUCAUGGUUUGTT against Tmx1,2.4 (active)
22,GCGAAUAUCCAACCUAUCUTT against Itgb7,-0.687
23,CCAAUAACAGGAUUGAGAATT against Tnfrsf8,-0.528
24,UGGUACCACCAUUUUUACCTT against Olfr452,-1.2
25,GCCAGGAGUACUGUAUAUATT against Spint1,-0.366
26,GGAAGAAGCACAAUUUGAATT against Selenof,-0.946
